In PubChem BioAssay AID1053125 (Broad Institute, 2014):
Potency and affinity values are given separately. Activity calls are given as the source filed them.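 Rule for the calls: active = viability loss whose fitted half-maximal concentration is at most twice the top valid tested dose; inconclusive = flat curve with 30 to 70% loss, or poor fit; inactive = the rest.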

Experiment: HepG2 cell cytotoxicity, dose response, cytotoxicity control, ATP luminescence, cherry-pick, set 6 (AID 1053125);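 note: negative values mean loss of viability signal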
Conditions: HepG2 viability, ATP luminescence (CellTiter-Glo), 72 h; series mostly up to 26 µM; activity change, negative = cytotoxicity: at the top concentration

| SMILES | activity change, negative = cytotoxicity |
| --- | --- |
| Cc1ccc(S(=O)(=O)CCC(=O)OCC(=O)Nc2cccc(S(=O)(=O)N3CCCCC3)c2)cc1 | -2.25% (inactive) |
| O=C(O)[C@@H]1CCCN1S(=O)(=O)c1cccc(S(=O)(=O)N2CCC[C@H]2C(=O)O)c1 | 1.12% (inactive) |
| Cc1cc(CNC(=O)c2ccc3c(c2)OCO3)c2ccccc2n1 | -4.91% (inactive) |
| CN1CCc2c(sc(NC(=O)C3CCCCC3)c2C(N)=O)C1 | -14.3% (inactive) |
| CC(C)C(=O)Nc1sc2c(c1C(N)=O)CCN(Cc1ccccc1)C2 | -11% (inactive) |
| CCOc1ccc2nc(NCCCNS(=O)(=O)c3ccc(C)cc3)c(C#N)cc2c1 | -1.54% (inactive) |
| O=[N+]([O-])c1cccc(-c2n[nH]c(=S)n2-c2ccc(Br)cc2)c1 | -13.9% (inactive) |
| O=C(NCc1ccc(F)cc1)C1CCCN1C(=O)Nc1cccc(F)c1 (centres undefined) | -3.92% (inactive) |
| Cc1oc(/N=C/c2ccc(O)cc2O)c(C#N)c1C | -16.4% (inactive) |
| CCCCn1nc(NC(=O)c2cccs2)c2cc3cc(OC)ccc3nc21 | -14% (inactive) |
| Cc1cc(C)nc(SCC(=O)Nc2ccc(S(=O)(=O)Nc3onc(C)c3C)cc2)n1 | -1.5% (inactive) |
| CCOC(=O)c1cc2c(=O)n3ccccc3nc2n(Cc2ccc(Cl)cc2)c1=N | -10.4% (inactive) |
| Cc1cccn2c(=O)c3cc(C(=O)NCCN4CCOCC4)c(=N)n(Cc4ccc(F)cc4)c3nc12 | 22.3% (inactive) |
| Cc1noc(C)c1-c1ccc(C(=O)NCCc2ccccc2)c2occc12 | -14.3% (inactive) |
| Cc1cc2cc(CNC(=O)c3ccco3)ccc2n1C | -16% (inactive) |
| N#C/C(=C\c1ccc(N2CCOCC2)o1)C(=O)NCCc1ccccc1 | -9.69% (inactive) |
| CSc1ccc(Cl)c(C(=O)N2CCOc3ccccc32)c1 | -2.96% (inactive) |

| SMILES | activity change, negative = cytotoxicity |
| --- | --- |
| CC(C)(C)c1csc(N/N=C/c2ccc(O)cc2)n1 | 41.1% (inactive) |
| CC(=O)OC[C@@H]1CN(Cc2ccccc2)C[C@H](n2cnc3c(N(C)C(C)C)ncnc32)O1 | -6.77% (inactive) |
| CCn1c(=NC(=O)CSC(C)=O)sc2cc(OC)ccc21 | -8% (inactive) |
| Cc1cccn2c(=O)c3cc(C(N)=S)c(=N)n(CCCOC(C)C)c3nc12 | -6.1% (inactive) |
| COc1ccc(CCNC(=O)c2cc(S(=O)(=O)N3CCCCC3)c[nH]2)cc1OC | -2.68% (inactive) |
| CCNc1nc2nc3ccc(C)cn3c(=O)c2cc1C(=O)NCC1CCCO1 (centres undefined) | -17.4% (inactive) |
| NC(=O)c1cc([N+](=O)[O-])ccc1NCc1cccnc1 | 17.7% (inactive) |
| Cc1cc(-n2c(=O)c(C#N)cc3c(=O)n4ccccc4nc32)no1 | -0.148% (inactive) |
| COCc1cc(C)nc(SCC(=O)Oc2ccc(Cl)cc2)c1C#N | -0.038% (inactive) |
| COCCNC(=S)N/N=C/c1ccc(-c2ccc([N+](=O)[O-])cc2)o1 | -8.06% (inactive) |
| Cc1ccc2c(c1)-c1c(cnn1CC(=O)Nc1ccccc1N1CCN(C)CC1)CO2 | -11.7% (inactive) |
| CSc1ccc(Cn2c(C)c(C(=O)NCc3cccc(Cl)c3)sc2=O)cc1 | -16% (inactive) |
| CCc1nnc(NC(=O)c2ccc(-c3ccccc3F)o2)s1 | -17% (inactive) |
| Fc1ccc(-c2nc3ccccn3c2NCc2ccc3c(c2)OCO3)cc1 | -7.07% (inactive) |
| CCC(C)n1c(=N)c(C#N)cc2c(=O)n3cccc(C)c3nc21 (centres undefined) | -8.48% (inactive) |
| Cc1ccc2[nH]c3ccccc3c(=O)c2c1 | -13.1% (inactive) |
| COc1cc(/C=C(\C#N)C(=O)NC(C)C)cc(Cl)c1O | -4.17% (inactive) |
